Among all 310,000 compounds or so, about 3,300 (1.1%) were called active.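 How the source made its calls: active means B-score under library mean minus 3 SD, initial fluorescence not abnormally high, positive integrated signal ratio; inactive means the rest.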 Only a selection was taken, and actives are over-represented in it overall.
molecular target: Short transient receptor potential channel 6 (Mus musculus) (UniProt Q61143); assay: mouse TRPC6 channel inhibitors, primary screen, cell-based, HEK293, membrane potential dye (AID 2553); conditions: ACh-evoked depolarization, at 10 µM; active compounds read low;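 on B-score: B-score derived from integrated fluorescence ratio over the kinetic read; more negative B-score means stronger inhibition of depolarization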
Sequence (Q61143 whole entry, looked up): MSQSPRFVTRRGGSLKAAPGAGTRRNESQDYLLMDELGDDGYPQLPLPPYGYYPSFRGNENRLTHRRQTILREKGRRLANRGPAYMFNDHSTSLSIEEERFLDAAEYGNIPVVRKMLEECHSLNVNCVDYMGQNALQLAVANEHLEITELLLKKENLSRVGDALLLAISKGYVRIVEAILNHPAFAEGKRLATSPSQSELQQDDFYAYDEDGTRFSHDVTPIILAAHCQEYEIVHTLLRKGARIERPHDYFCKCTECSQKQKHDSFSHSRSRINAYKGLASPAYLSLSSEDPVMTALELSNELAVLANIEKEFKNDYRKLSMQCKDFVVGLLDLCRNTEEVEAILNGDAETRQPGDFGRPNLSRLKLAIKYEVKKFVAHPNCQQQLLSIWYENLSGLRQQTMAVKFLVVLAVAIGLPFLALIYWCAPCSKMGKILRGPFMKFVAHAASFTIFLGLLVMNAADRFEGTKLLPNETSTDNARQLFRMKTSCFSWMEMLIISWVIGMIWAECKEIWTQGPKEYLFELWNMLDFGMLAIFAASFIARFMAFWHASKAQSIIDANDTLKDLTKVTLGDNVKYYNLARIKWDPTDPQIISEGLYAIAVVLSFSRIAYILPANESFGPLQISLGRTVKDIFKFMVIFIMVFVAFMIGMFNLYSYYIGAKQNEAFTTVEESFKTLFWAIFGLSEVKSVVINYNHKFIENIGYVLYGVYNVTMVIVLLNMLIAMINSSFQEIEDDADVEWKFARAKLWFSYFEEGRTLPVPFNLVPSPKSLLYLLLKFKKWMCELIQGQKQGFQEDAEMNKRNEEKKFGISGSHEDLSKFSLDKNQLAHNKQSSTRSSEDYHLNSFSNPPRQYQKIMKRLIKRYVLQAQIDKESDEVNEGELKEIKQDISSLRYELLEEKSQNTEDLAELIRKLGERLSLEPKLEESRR

| Compound | B-score |
| --- | --- |
| CCN1CCN(c2ccc([N+](=O)[O-])cc2C#N)CC1 | inactive |
| CCCCCCCCCCCCn1ccc(=N)cc1 | -8.97 (active) |
| CCOP(=O)(OCC)C(NC(=O)c1ccc(C)cc1)C(Cl)(Cl)Cl (stereo not given) | inactive |
| COc1c(O)ccc2c1-c1c3c(cc4c1C(C2)N(C)CC4)OCO3 (stereo not given) | inactive |
| N[C@@H](Cc1c[nH]c2ccccc12)c1nnc(SCc2c(F)cccc2Cl)o1 | inactive |
| COc1ccc(Br)cc1CNCCc1cccc(Cl)c1 | inactive |
| CN1CCN(Cc2ccc(OC(F)(F)F)cc2)CC1 | inactive |
| CC1(C)Cc2c(C#N)c(N3CCNCC3)nc(-c3ccco3)c2CS1 | -5.98 (active) |
| Cc1cccc(OP(=O)(Oc2cccc(C)c2)OC(c2ccccc2)C(F)(F)F)c1 (stereo not given) | inactive |
| Cc1nc2ccccn2c1P(=S)(N1CCCCC1)N1CCCCC1 | inactive |
| Cc1nc2ccc(N3CCN(C)CC3)cc2nc1C | inactive |
| CC1=CC(=Cc2sc3ccccc3[n+]2C)C=C(C)O1 | -5.72 (active) |
| N=c1ccccn1Cc1ccccc1 | inactive |
| CCCCCCN=C(CC)c1c(O)n(CCCC)c(=O)[nH]c1=O | inactive |
| CC(C)(C)[C@]1(O)C[C@@H]2OC(=O)C[C@@]23C(=O)O[C@@H]2OC(=O)[C@H](O)[C@]213 | inactive |
| O=c1[nH]c(O)c(C=Nc2cc(F)cc(F)c2)c(=O)[nH]1 | inactive |
| COCc1cc(OC(=O)N(C)C)nc(-c2ccc(C)c(Cl)c2)n1 | inactive |
| CC(Cc1ccccc1)NC=O (stereo not given) | inactive |
| c1ccc(CC2CCCCN2)cc1 (stereo not given) | inactive |
| CCOc1cccc(=NC2CCCCC2)c2c(C)[nH]c(C)c12 | -8.34 (active) |
| Cc1nn(Cc2ccccc2Cl)c(Cl)c1C(=O)OC(C(=O)NC(N)=O)C(C)C (stereo not given) | inactive |
| NCCc1c[nH]c2ccc(O)cc12 | inactive |
| COc1cccc(-c2nc3ccc(N4CCN(C)CC4)cc3[nH]2)c1 | -9.09 (active) |
| CN1CCN(c2cc(N3CCNCC3)ccc2[N+](=O)[O-])CC1 | -9.48 (active) |
| CC1=C(C(=O)Nc2ccccc2)S(=O)(=O)CCO1 | inactive |
| CC1=C2C(=O)C3C(CC=C4CC(OC5OC(O)C(O)C(O)C5CO)CCC43C)C2CCC12OC1CC(C)CNC1C2C (stereo not given) | inactive |
| CCOP(=S)(OCC)C(O)CCCCCn1c(=O)c(F)cn(C2CCCO2)c1=O (stereo not given) | inactive |
| COc1ccccc1NC(=O)N1C[C@@H]2C[C@@H](C1)c1cccc(=O)n1C2 | inactive |
| c1ccc(C2NCc3ccccc3-n3cccc32)cc1 (stereo not given) | inactive |
| C[N+]12CN3CN(CN(C3)C1)C2 | inactive |

— PubChem BioAssay AID2553 (Johns Hopkins Ion Channel Center, 2010)
